# The campaign covered roughly 87,000 compounds. About 540 (0.62%) were called active. This is one part of a sample in which actives are shown more often than they occur. The rule behind the calls is not given here. Measured potencies and affinities stand elsewhere.
# Test: MT1-MMP gene expression reporter suppression – cell-based, luciferase reporter, luminescence (AID 618);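 note: actives suppress MT1-MMP promoter-driven transcription so potencies describe inhibitors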
# Details: MT1-MMP promoter luciferase reporter cells
row,SMILES,outcome
1,COc1ccc(OC)c(S(=O)(=O)Nc2ccc(CC(=O)O)cc2)c1,inactive
2,CCC1CCCCN1C(=O)Cn1c(C(=O)OC)cc2ccsc21 (centres undefined),inactive
3,COc1ccccc1NC(=O)c1ccc(N)cc1,inactive
4,O=C(CSc1nnc(-c2ccncc2)n1Cc1ccco1)N1c2ccccc2Sc2ccc(Cl)cc21,inactive
5,COc1cccc(NC2=NCC(=O)N2Cc2cccs2)c1,inactive
6,O=C(Nc1cccc(O)c1)c1ccccc1,inactive
7,COc1ccc(C2CC(=O)n3c(nc4ccccc43)S2)cc1OC (centres undefined),inactive
8,O=C(NCCOc1nc(N2CCOCC2)nc(N2CCOCC2)n1)Nc1ccc(Cl)cc1,inactive
9,CCC1(c2ccccc2)NC(=O)N(CC(=O)Nc2cccc(C#N)c2)C1=O (centres undefined),inactive
10,CCOC(=O)c1sc2nc3c(cc2c1N)COC(C)(CC)C3 (centres undefined),inactive
11,COC(=O)c1ccccc1NC(=O)NCc1ccco1,inactive
12,Cc1[nH]c2ccccc2c1/C=N/n1cnnc1,inactive
13,N#CC1(Nc2ccccc2)C(=O)Nc2ccccc21 (centres undefined),inactive
14,COc1cccc(-n2nnnc2SCC(=O)NC2CCCC2)c1,inactive
15,Cc1cc(C(=O)NCCCN2CCOCC2)n(-c2ccccc2)n1,inactive
16,Cc1cn(Cc2ccccc2)c(=O)[nH]c1=O,inactive
17,Cc1ccc(S(=O)(=O)N2CC3(C)CN(S(=O)(=O)c4ccc(C)cc4)CC(C)(C2)C3)cc1,inactive

row,SMILES,outcome
1,CCOC(=O)c1sc2nc3c(cc2c1N)COC(C)(C)C3,inactive
2,Brc1ccc(NC2=Nc3ccccc3CC2)cc1,inactive
3,COc1ccc2c(c1)Cc1sc(NC(=O)c3ccco3)nc1-2,inactive
4,C(=N\n1cnnc1)/c1ccc(OCc2cccc3ccccc23)cc1,inactive
5,c1cnc(-c2nnc3n2CCCCC3)cn1,inactive
6,COc1ccc(C)cc1S(=O)(=O)N(C)CC(=O)Nc1ccc2c(c1)OCO2,inactive
7,CCOC(=O)c1c(NC(=O)CCl)sc(C(=O)N(CC)CC)c1C,active
8,O=C(Cn1cnc2c(nnn2Cc2ccc(F)cc2)c1=O)OCc1ccccc1,inactive
9,CCn1c(=O)c2c3c(sc2n(C)c1=O)CCC3,inactive
10,Nc1ccc2oc(-c3cccs3)nc2c1,inactive
11,CN1CCc2c(sc3c2c(=O)n(-c2ccccc2)c2nnc(SCc4ccc(Cl)cc4)n32)C1,inactive
12,Cc1cccc(OCC(=O)Nc2ccc3c(c2)OCO3)c1C,inactive
13,CCCC1=NCCn2cccc21,inactive
14,Cc1cc(-c2nn3c(C)nnc3s2)ccc1NC(=O)C(C)(C)C,inactive
15,O=C1c2ccccc2C(=O)C1c1ccncc1,inactive
16,COc1ccc(NC(=O)c2nc3nccc(C)n3n2)cn1,inactive
17,Cc1ccc(N(C(C)C(=O)N2CCC(C)CC2)S(C)(=O)=O)cc1C (centres undefined),inactive
